# Bioassay records as filed in PubChem BioAssay.
# FBW7 activator: activators of human E3 ligase FBW7; Q969H0; AlphaScreen FBW7–phospho-cyclin E peptide binding, activator screen; normalized activity (activation), % at 26.1 µM; 0.13% of 650,000 active; AID 1259310; in the data active = normalized activity above about 1.9%;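 note: purified mutant Fbw7 with reduced substrate affinity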
# MITF inh: inhibitors of human MITF; AlphaScreen MITF homodimerization, bead proximity signal; inhibition, % at 2.6 µM; 0.91% of 650,000 active; O75030; AID 1259374; in the data active = inhibition above about 50%
# Target sequence (O75030 whole entry, looked up): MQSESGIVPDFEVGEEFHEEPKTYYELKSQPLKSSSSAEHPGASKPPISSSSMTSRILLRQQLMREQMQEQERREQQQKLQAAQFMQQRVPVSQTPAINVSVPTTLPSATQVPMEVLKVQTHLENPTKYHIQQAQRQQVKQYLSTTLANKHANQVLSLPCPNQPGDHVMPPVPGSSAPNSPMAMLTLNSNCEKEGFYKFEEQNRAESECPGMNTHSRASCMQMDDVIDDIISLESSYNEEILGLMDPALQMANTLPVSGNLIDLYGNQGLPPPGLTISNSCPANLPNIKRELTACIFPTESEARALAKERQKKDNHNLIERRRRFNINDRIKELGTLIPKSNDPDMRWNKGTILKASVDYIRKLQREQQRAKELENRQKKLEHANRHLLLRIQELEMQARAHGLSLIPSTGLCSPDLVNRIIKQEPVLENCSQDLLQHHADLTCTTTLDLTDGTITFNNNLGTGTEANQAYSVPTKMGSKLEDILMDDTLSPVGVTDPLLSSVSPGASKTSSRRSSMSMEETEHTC
# GPR151 activ: activators of human GPR151; activation, % at 11.2 µM; 1% of 650,000 active; PathHunter beta-arrestin GPR151 cells, luminescence; Q8TDV0; in the data active = activation above about 4.9%
# TEAD-YAP inh: TEAD-YAP interaction inhibition. 1.4% of 640,000 active. inhibition, % at 9.12 µM. AID 1259422. HEK-TIYL cells, TEAD-Gal4/YAP UAS-luciferase luminescence; in the data active = inhibition above about 32%
# GPR151 confirm: confirmation of human GPR151 activators; shares compounds with GPR151 activ; GPR151 PathHunter beta-arrestin cells, luminescence, 90 min; % of EA-reagent control over plate median; activation, % at 11.2 µM; 6,700 tested, under 10 active;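 active = mean percent activation across replicates above the confirmation screen cutoff of 4.91%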
# GPR119 counter: counter-screen for GPR151 activators: effect on human GPR119; shares compounds with GPR151 activ; GPR119 PathHunter beta-arrestin cells, luminescence, 90 min; 0 = compound-well median, 100 = enzyme-acceptor control; activation, % at 11.2 µM; 0.3% of 6,700 active;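 active = mean percent activation in the counterscreen above 29.09%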;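 note: counterscreen on off-target GPR119 to flag nonselective hits from the GPR151 activator screen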
# A number is an active result; – = inactive; · = not tested or not shown. An excerpt weighted towards active compounds, which were near 3.5% of everything screened.
SMILES,FBW7 activator,MITF inh,GPR151 activ,TEAD-YAP inh,GPR151 confirm,GPR119 counter
CCOC(=O)c1ccc(NC(=O)CSc2nc3c(c(=O)n2CC)SC(C)C3)cc1 (stereo not drawn),–,–,5.1,–,–,–
COCCN=C1NC(=NCCOC)c2ccccc21,–,–,–,–,·,·
Clc1ccc2c(c1)[C@@H]1C=CC[C@@H]1[C@H](c1ccncc1)N2,–,–,–,–,·,·
CCOC(=O)C1=CN(Cc2ccc(F)cc2)C=C(C(=O)OCC)C1c1ccc(OCc2ccccc2)c(OC)c1,–,–,14,–,–,–
COc1ccc2ccccc2c1/C=C(\C#N)c1ccccn1,–,–,5.2,–,–,–
CC(C)N(CCNc1nc(N2CCN(Cc3ccc4c(c3)OCO4)CC2)nc2c1ncn2Cc1ccc(C(F)(F)F)cc1)C(C)C,–,–,–,–,·,·
O=C(COc1ccc(C(=O)N2CCN(CCc3ccccc3)CC2)cc1)C1CC1,–,–,5.1,–,–,–
COc1ccc([N+](=O)[O-])cc1NC(=O)COC(=O)CC(c1ccccc1)c1ccccc1,–,–,5.2,–,–,–
CC(=O)NCCNC(=O)c1ccc(-c2ccccc2)nc1NCCc1ccccn1,–,–,5.1,–,–,–
COc1ccc(S(=O)(=O)N(C)CC(=O)NCc2ccccc2Cl)cc1C,–,–,–,–,·,·
COc1ccc(/C=N/N(C)C2=NCCN2)c(OC)c1OC,–,–,6.9,–,–,–
Cc1ccc(N(CC(=O)N2CCCCCC2)S(=O)(=O)c2ccccc2)cc1C,–,–,5.8,–,–,–
Cc1ccccc1N(C)S(=O)(=O)c1nnc(NC(=O)c2ccccc2F)s1,–,–,–,–,·,·
CCC(C)NC(=O)c1sc2nc(C)nc(N3CCC(C)CC3)c2c1C (stereo not drawn),–,–,6.9,–,–,–
CC(C)c1ccc(NC(=O)c2ccc(F)c(S(=O)(=O)NC3CCCCCC3)c2)cc1,–,–,–,–,·,·
N#C/C(=C\Nc1ccc(F)c([N+](=O)[O-])c1)c1nc(-c2cccc([N+](=O)[O-])c2)cs1,–,–,8.8,–,–,–
Cc1nn(-c2ccc3nncn3n2)c(C)c1CCC(=O)O,–,–,–,–,·,·
NC(=O)c1ccccc1Nc1cc(Oc2ccc(-n3cncn3)cc2)ncc1C(F)(F)F,–,–,–,–,·,·
CC(C)Oc1ccccc1NC(=O)CSCC(=O)Nc1ccccc1,–,–,–,–,·,·
Fc1ccc(CN2CCN(C3CCCCC3)CC2)cc1,–,–,–,–,·,·
COCc1nnn(-c2nonc2N)c1C(=O)NNC(=O)c1ccccc1Br,–,–,10,–,–,–
CC(=O)c1ccc(NC(=O)CSc2nc3ccc(C)cc3[nH]2)cc1,–,–,–,–,·,·
Cc1ccc(/C=N\NC(=O)c2cccc(Br)c2)s1,–,–,–,–,·,·
COCCNC(=O)C1CCN(c2nc(-c3ccc(OC)cc3)no2)CC1,–,–,–,–,·,·
CC1CCN(C(=O)CSc2nnc3n(CC(=O)N4CCCC4)c4ccccc4n23)CC1,–,–,–,–,·,·
SMILES,FBW7 activator,MITF inh,GPR151 activ,TEAD-YAP inh,GPR151 confirm,GPR119 counter
O=C1NC(c2ccc(Cl)cc2Cl)Oc2ccccc21 (stereo not drawn),–,–,8.9,–,–,–
CCOCCn1c(=NC(=O)CN2C(=O)CCC2=O)sc2cc(Br)ccc21,–,–,5.8,–,–,–
O=c1[nH]c(=O)n(-c2ccccc2)c(O)c1C=Nc1ccc2ccccc2c1,–,–,–,–,·,·
CNC(=O)CC1C(=O)N(c2cccc(C(F)(F)F)c2)C(=S)N1CCc1ccc(OC)c(OC)c1 (stereo not drawn),–,–,8.6,–,–,–
O=C(NC(c1ccccc1)c1ccccn1)C1CCN(S(=O)(=O)c2cccs2)CC1 (stereo not drawn),–,–,–,–,·,·
CC(=O)c1cccc(NC(=O)CC2S\C(=N/N=C/C=C/c3ccccc3)NC2=O)c1 (stereo not drawn),–,–,9.3,–,–,–
Nc1ncc(Br)cc1S(=O)(=O)NC1CCCCCCC1,–,–,7.3,–,–,–
CC(C)(C)NS(=O)(=O)c1ccc(NC(=O)COc2ccc(Br)cc2)cc1,–,–,16,–,–,–
C1=C(c2cccs2)Nc2nc3ccccc3n2C1c1cccs1 (stereo not drawn),–,–,–,–,·,·
CC(=O)CCCC(C)CCCC(C)CCCC(C)C (stereo not drawn),–,–,–,–,·,·
COc1ccc(OC)c(NC2=C(Cl)C(=O)N(Cc3ccccc3)C2=O)c1,–,–,–,–,·,·
Cc1ccccc1C(=O)Nc1sc(Cc2ccccc2)c(C)c1C(N)=O,–,–,–,–,·,·
CN1CC(=O)N(CCCC(=O)OCc2ccc(C#N)cc2)C1=O,–,–,7.7,–,–,–
CCOC(=O)C1C(=O)CC(C)(O)C(C(=O)OCC)C1c1cccnc1 (stereo not drawn),–,–,5.0,–,–,–
CCCNS(=O)(=O)c1ccc(OCC)cc1,–,–,–,–,·,·
O=C(c1ccccc1[N+](=O)[O-])N(Cc1ccc(Cl)cc1)C1CCS(=O)(=O)C1 (stereo not drawn),–,–,5.0,–,–,–
CCCOc1ccccc1/C=C1/C(=O)ON=C1C,–,–,7.4,–,–,–
COc1ccc2c(c1)c(CC(=O)Nc1nnc(C)o1)c(C)n2C(=O)c1ccc(Cl)cc1,–,–,5.7,–,–,–
CCCn1c2ccccc2c2nnc(SCC(=O)Nc3ccc(OC)cc3)nc21,–,–,–,–,·,·
O=C(c1ccsc1)N1CCc2ccc(NC(=O)C3(c4ccccc4)CC3)cc2C1,–,–,5.9,–,–,–
CC(C)N(C(=O)Cn1cc(SCC(=O)NCC2CCCO2)c2ccccc21)C(C)C (stereo not drawn),–,–,12,–,–,–
Oc1c(-c2nc3c4c5c(sc4ncn3n2)CCCCC5)ccc2ccccc12,–,–,–,–,·,·
O=C(COc1ccc(C(=O)N2CCN(c3ccccc3Cl)CC2)cc1)C1CC1,–,–,–,–,·,·
NC(=O)CCC/C=C\C[C@@H]1[C@@H](/C=C/[C@@H](O)CCc2ccccc2)[C@H](O)C[C@@H]1O,·,–,7.0,·,–,–
CCc1cc2c(cc3c(=O)n(CC(=O)NCc4ccccc4Br)ncn32)s1,–,–,6.4,–,–,–
COC(=O)c1ccc(/C=N/NC(=O)COc2cccc(Cl)c2)cc1,–,–,–,–,·,·
CC12C(=O)N(c3cccc(O)c3)C(=O)C1C1c3ccccc3C2c2ccccc21 (stereo not drawn),–,–,–,–,·,·
CC(=O)c1cccc(-c2nc(NCc3ccccc3)c3ncn(-c4ccsc4)c3n2)c1,–,–,–,–,·,·
CC(C)(C)CC(=O)NCCCS(=O)(=O)N1CCN(c2ccc(F)cc2)CC1,–,–,6.6,–,–,–
COc1ccc(-n2nc(C(=O)NCC(=O)NCCCN3CCN(c4cccc(Cl)c4)CC3)c3ccccc3c2=O)cc1OC,–,–,4.9,–,–,–
